Out of some 350,000 compounds screened, about 31,000 (8.9%) were called active. A call without a number means that no potency is given here. About 15% were inconclusive and are not listed. The full list was thinned out, with actives kept by preference. Values without a mark were called inactive. Calls follow the shape of the dose curve; as a rule, active = well fitted inhibition curve with a large enough effect; inconclusive = small, poorly fitted or top-dose-only effect; inactive = no such curve, though single readings can be large or run the other way.
Target: Histone-lysine N-methyltransferase EHMT2 (Homo sapiens) (UniProt Q96KQ7)
Experiment: qHTS Assay for Inhibitors of Histone Lysine Methyltransferase G9a; also: nearly all actives have a fitted effect of over 75% in size
Conditions: G9a H3K9 monomethylation, AlphaScreen, 2 h; series mostly up to 59 µM
Text: Methylated lysines, on the N-terminal tails of histone proteins serve as epigenetic markers to recruit factors that can then modify local chromatin structure to lead to functional consequences. G9a and other members of the SUV39 family of the SET domain-containing superfamily of histone lysine methyltransferases (HMT) have been identified to specifically methylate Lys9 of histone H3 (H3K9). G9a catalyzes the mono- and di-methylation of H3K9 in mammalian euchromatic regions, where the resulting H3K9me2 is indicative of transcriptional repression. […] The inhibition of G9a will result in transcriptional activation and work synergistically with DNA methyltransferase and histone deacetylase inhibitors, to kill cancer cells. This qHTS assay for identification of G9a inhibitors is a chemiluminescence based AlphaScreen (PerkinElmer). Methylation of biotinylated-histone peptide is measured through specific antibody-based detection, in conjunction with streptavidin-coated donor and anti-IgG antibody-coated acceptor beads. The method is particularly well suited for detection of inhibitors acting by the desired histone peptide competitive mechanism and is applicable to testing other HMTs. Although AlphaScreen has significant advantages with its utility in a variety of epigenetic target assays, the primary screening data provided in this deposition should be used with caution due to the prevalence of screening artifacts. An AlphaScreen counterscreen is highly recommended to be run against any putative actives to eliminate non specific artifacts. Alternatively, one can use other AlphaScreen assays in PubChem to filter out promiscuous hits. Quinn et al. A chemiluminescence-based method for identification of histone lysine methyltransferase inhibitors. Mol Biosyst 6(5): 782-8. 2010. PMID: 20567762 [2] Baell,Holloway. New substructure filters for removal of pan assay interference compounds (PAINS) from screening libraries and for their exclusion in bioassays. J Med Chem. 53(7):2719-40. 2010. PMID: 20131845 NIH Molecular Libraries Probe Production Network [MLPCN] NIH Chemical Genomics Center [NCGC] Structural Genomics Consortium (SGC) NIH Grant: 5U54 MH084681-02
To each well of a 1,536w plate, 2ul of HMT enzyme (final 20nM) were added, using a nanoliter dispenser. The G9a- and GLP-inhibitor BIX-01294 (CID: 25150857) are used as an intraplate control, with a 16-point titration in duplicate. A Kalypsys pin-tool transferred 23nl of library compound solution in DMSO to each well. Following a 15 min incubation of enzyme with compounds at room temperature, 1ul mixture of b-H3K9 peptide substrate (final 500nM) and SAM cofactor (final 20uM) were added. Reactions were allowed to proceed at room temperature for 2 hours. Methylated b-H3K9 peptide product was detected with 0.5 ug/mL rabbit polyclonal anti-monomethyl histone H3K9 antibody (Abcam Inc., Cambridge, MA) and 20 ug/mL each streptavidin-coated donor and anti-rabbit IgG acceptor AlphaScreen beads. Antibody and beads were added in a 1ul dispense, for a final volume of 4ul, and plates were incubated, protected from the light, for 10 min at room temperature. Microplates were then read on an EnVision multilabel plate reader using the 1,536 plate HTS AlphaScreen aperture (excitation time 80 ms, measurement time 240 ms).
Potency is read from the fitted curve at half-maximal effect.

Sequence of Histone-lysine N-methyltransferase EHMT2 (Homo sapiens) (Q96KQ7 913-1193 limits assumed): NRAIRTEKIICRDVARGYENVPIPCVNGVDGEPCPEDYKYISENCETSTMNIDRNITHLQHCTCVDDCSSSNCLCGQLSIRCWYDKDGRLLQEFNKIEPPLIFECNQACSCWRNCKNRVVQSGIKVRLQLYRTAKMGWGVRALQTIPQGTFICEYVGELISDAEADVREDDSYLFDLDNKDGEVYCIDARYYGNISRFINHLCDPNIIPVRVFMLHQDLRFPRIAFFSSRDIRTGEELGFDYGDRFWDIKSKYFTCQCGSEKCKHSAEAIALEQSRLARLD

| SMILES | activity, negative = inhibition | Potency |
| --- | --- | --- |
| CN(CC(=O)Nc1cccc(F)c1)C(=O)CC1CCCC1 | -24.7% [at 102 µM] | – |
| Cc1ccccc1NC(=O)c1cc2c([nH]c1=O)CC(C)(C)CC2=O | – | inactive |
| O=C(CCNS(=O)(=O)c1cccs1)N1CCN(c2ccc(F)cc2)CC1 | – | inactive |
| CC1(C)Cc2c(sc(NC(=O)C(=O)N3CCOCC3)c2C#N)CO1 | – | 35.5 µM (active) |
| Cc1c(NC(=O)C(C)(C)C)cccc1-c1nc2ccccc2s1 | – | inactive |
| COc1ccc(-c2cc(C3CCN(c4ncccc4[N+](=O)[O-])CC3)[nH]n2)cc1 | – | 50.1 µM (active) |
| COc1ccc(NC(=O)c2cc3cc(C)ccc3n2C)cc1 | – | inactive |
| Cc1c(Cl)cccc1NC(=O)C(=O)NCCc1csc2nc(-c3ccccc3F)nn12 | – | inactive |
| Cc1cccc(C(=O)NCC(=O)OCC(=O)N2CC3(C)CC2CC(C)(C)C3)c1 (stereo not drawn) | – | 6.31 µM (active) |
| Cc1cc2nc(SCCN3CCOCC3)[nH]c2cc1C | – | inactive |
| COc1ccccc1CN1CCC(CNC(=O)c2cnn(-c3ccccc3Cl)c2C2CCN(C(=O)OC(C)(C)C)CC2)CC1 | – | inactive |
| COc1ccc(/C=C2\SC(=O)N(CCC(=O)NC3CCS(=O)(=O)C3)C2=O)cc1 (stereo not drawn) | – | inactive |
| CC(NS(=O)(=O)c1ccc(Cl)cc1)C(=O)Nc1ccc2c(c1)OCCO2 (stereo not drawn) | – | inactive |
| CCOc1ccccc1C(=O)NC1(C(F)(F)F)C(=O)Nc2c1c(=O)[nH]c(=O)n2-c1ccc(F)cc1 (stereo not drawn) | – | inactive |
| CC1CCCCC12NC(=O)N(CC(=O)OCC(=O)NCc1ccc(F)cc1)C2=O (stereo not drawn) | – | inactive |
| COc1ccc(Cl)cc1S(=O)(=O)N1CCC(c2ccncc2)CC1 | – | inactive |
| O=C(Nc1ncccc1O)c1ccc(S(=O)(=O)N2CCCC2)cc1 | 6.98% [at 12.7 µM] | – |
| Cc1cc(C)c(NC(=O)c2cc3sc(Cl)cc3n2C)c(C)c1 | – | inactive |
| CCCCNC(=O)N1CCCC(N(C)CCc2ccc(OC)c(OC)c2)C1 (stereo not drawn) | – | inactive |
| Cc1ccc(S(=O)(=O)CCC(=O)Nc2nnc(CC(C)C)s2)cc1 | – | inactive |
| S=C(Nc1ccc(Br)cc1Cl)NC1CCN(Cc2ccccc2)CC1 | – | inactive |
| Cc1cccc(N2CCN(C(=O)c3ccc4c(c3)CCN4S(=O)(=O)c3ccccc3)CC2)c1C | – | inactive |
| COc1ccc(C(=O)Oc2cc(/C=N/NS(=O)(=O)c3ccc(C)cc3)ccc2OC)cc1 | -0.555% [at 102 µM] | – |
